Compounds without any hit were thinned out: in the full panel of roughly 83,000, 20% have a hit.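 Step 1: grow cells in 96-well plates. Step 2: add test compound at a single concentration. Step 3: incubate 48 h. Step 4: record percent growth.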 Unmarked numbers belong to inactive results. Calls of active or inactive are those of the source. The calls were made as follows: active = growth percent below 10; inactive = the rest.

The subject of one experiment is UACC-62 melanoma. Put plainly: NCI-60 one-dose screen, 48 h (100 = growth as untreated, 0 = no growth, -100 = all killed). The following applies: 10 µM unless noted.
For `COc1cccc2cc(-c3cc4ccccc4[nH]3)/c(=N/C(=S)Nc3ccc(C)cc3)oc12`, the growth is 65.7%.
Still for that read-out and setting: to `CN1C(=O)N(C)C2NC(N/N=C/c3ccccc3)=NC21` (stereo unspecified) belongs 100%.
Same read-out and setting: to `COc1cc(-c2cc(=O)oc3cc(O)ccc23)cc(OC)c1OC` belongs 88.1%; to `COc1ccccc1/C=N/NC1=NC2C(N1)N(C)C(=O)N2C` (stereo unspecified), 100%; to `CCN(CC)CCSCCCNc1c(C)cnc2cc(Cl)ccc12`, 93.9%.
The same measure, in the same setting: to `COc1cc(Nc2cc(O)c3c(=O)cc(-c4ccccc4)oc3c2)cc(OC)c1` belongs 42.5%; to `NC(=O)c1ncn(C2OC(CO)C(O)C2O)n1` (stereo unspecified), 104%.
Regarding `C(=N\Nc1ncc(-c2cc3cc4c(cc3o2)OCO4)s1)/c1c[nH]c2ccccc12`, the growth was 1.76% (active).
The same measure, in the same setting: to `c1ccc(C2CC(c3cccc(Nc4ccncc4)c3)=NN2c2ccccc2)cc1` (stereo unspecified) belongs 96.8%; to `CC1=NNC(=O)C1CCC(=O)N/N=C(\C)c1ccc2ccccc2c1` (stereo unspecified), 97.5%.
Consider `O=C(N/N=C/c1ccncc1)c1ccccc1Nc1cccc(C(F)(F)F)c1`, for which the growth was 81%.
Still for that read-out and setting: to `COc1ccc(Nn2c(SCC(=O)Nc3nc(-c4ccc(Cl)cc4)cs3)nc(C)c2C)cc1` belongs 49.5%; to `COc1c(Cl)cc(Cl)c2ccc(C=C3C(=O)N(C)C(=O)N(C)C3=O)nc12`, 102%.
On the same count and under the same terms, to `Cc1cccc(C)c1-c1cc(Cc2ccc(Cl)cc2)c(=O)[nH]n1` belongs 93.7%; to `CCN1C(=O)N(CC)C2C1NN=c1s/c(=C3\C(=O)Nc4ccccc43)c(=O)n12` (stereo unspecified), 30.9%; to `CC(=O)Nc1ccc(C(=O)Nc2cc(-c3ccccc3)ccc2N)cc1`, 39.5%.
With `CN1CCN(c2cc(F)c(NC3=C(Cl)C(=O)c4ncccc4C3=O)c(F)c2)CC1`, the growth was -45.6% (active).
Still for that read-out and setting: to `Clc1nc(Cl)c2ncn(CC3(Cn4cnc5c(Cl)nc(Cl)nc54)COC3)c2n1` belongs -92.4% (active); to `CC(C)(C)CC(C)(C)Nc1c(-c2ccc(C(F)(F)F)cc2)nc2cnccn12`, 72.9%; to `CCC(C)N(CCNc1cc(OC)cc2cccnc12)CCC(C)C` (stereo unspecified), 94.2%.
On the same count and under the same terms, to `Cn1c(COC(=O)NCCc2ccccn2)nc2c(N3CCOCC3)nc(Cl)nc21` belongs 11.1%; to `BrC(Br)(Br)c1cnc2ccccc2n1`, 61.4%; to `Clc1ccc(N2N=C(c3cccc(Nc4ccncc4)c3)CC2c2ccc3c(c2)OCO3)cc1` (stereo unspecified), 90.8%.
The same measure, in the same setting: to `COc1cc(CNC(=O)CCCCC[P+](c2ccccc2)(c2ccccc2)c2ccccc2)c(OC)c2c1OCO2` belongs 41.8%; to `CC[C@@]12C=CCN3CC[C@]4(c5cc(NC(=O)COc6cc(OCC(=O)Nc7cc8c(cc7OC)N(C)[C@H]7[C@@](O)(C(=O)OC)[C@H](OC(C)=O)[C@]9(CC)C=CCN%10CC[C@]87[C@@H]%109)cc7oc(-c8ccccc8)cc(=O)c67)c(OC)cc5N(C)[C@@H]4[C@](O)(C(=O)OC)[C@H]1OC(C)=O)[C@H]32`, 93.8%.
For `O=C1Nc2c(ccc(Cl)c2Cl)/C1=C/c1ccc(O)cc1`, the growth is 76.7%.
Same read-out and setting: to `COc1ccc(/C=C(/c2ccccc2)[N+](=O)[O-])cc1` belongs -17.6% (active); to `COc1ccccc1/C=C1\Oc2cc(OCCCN3CCCC3)ccc2C1=O`, 95.6%; to `COc1ccc(/C=C\c2nc3ccccc3s2)cc1OP(=O)(O)O`, 41.5%.
On the same count and under the same terms, to `COc1ccc(-c2c[nH]c(C(=O)O)c2-c2cc(OC)c3c(c2OC)OCO3)cc1` belongs 95.4%; to `COc1ccc(C(=O)c2cc3c(N)c(C(=O)Nc4cccc(Cl)c4C)sc3nc2C)cc1`, 32%.
Take `O=C(/C=C\c1ccc(OCCCCCC[P+](c2ccccc2)(c2ccccc2)c2ccccc2)cc1)c1ccc2c(c1)OCCO2`: the growth is -18.1% (active).
Still for that read-out and setting: to `Cc1cccc(Oc2ccc(Nc3ncnc4ccc(NC(=O)CNCCO)cc34)cc2Cl)c1` belongs 97.6%; to `O=C(CSc1nc2sc3c(c2c(=O)n1Cc1ccccc1)CCCC3)N1CCN(c2ccccc2)CC1`, 96%.
On to `Cc1cccc(Oc2ccc(Nc3ncnc4ccc(NC(=O)CN(C)C)cc34)cc2Cl)c1`, for which the growth was 102%.
Still for that read-out and setting: to `O=C1/C(=C/c2ccc(O)cc2)COc2ccc(-c3ccccc3)cc21` belongs 88.4%; to `COc1ccc(C(=O)c2cc3c(N)c(C(=O)Nc4cccc(OC)c4)sc3nc2C)cc1`, 44.5%; to `NS(=O)(=O)c1cccc(NC(=O)C(=O)C2C(=O)Nc3ccccc32)c1` (stereo unspecified), 94.4%.

The next experiment deals with LOX IMVI melanoma. The experiment is described as above. The following applies: 10 µM unless noted.
Consider `COc1cccc2cc(-c3cc4ccccc4[nH]3)/c(=N/C(=S)Nc3ccc(C)cc3)oc12`, for which the growth is 71.2%.
Turning to `CN1C(=O)N(C)C2NC(N/N=C/c3ccccc3)=NC21` (stereo unspecified), the growth was 96.5%.
The same measure, in the same setting: to `COc1cc(-c2cc(=O)oc3cc(O)ccc23)cc(OC)c1OC` belongs 97.1%; to `COc1ccccc1/C=N/NC1=NC2C(N1)N(C)C(=O)N2C` (stereo unspecified), 99.5%; to `CCN(CC)CCSCCCNc1c(C)cnc2cc(Cl)ccc12`, 79.5%.
Same read-out and setting: to `COc1cc(Nc2cc(O)c3c(=O)cc(-c4ccccc4)oc3c2)cc(OC)c1` belongs 41.7%; to `NC(=O)c1ncn(C2OC(CO)C(O)C2O)n1` (stereo unspecified), 90.3%; to `C(=N\Nc1ncc(-c2cc3cc4c(cc3o2)OCO4)s1)/c1c[nH]c2ccccc12`, -94% (active).
On the same count and under the same terms, to `c1ccc(C2CC(c3cccc(Nc4ccncc4)c3)=NN2c2ccccc2)cc1` (stereo unspecified) belongs 43.7%; to `CC1=NNC(=O)C1CCC(=O)N/N=C(\C)c1ccc2ccccc2c1` (stereo unspecified), 99.5%; to `O=C(N/N=C/c1ccncc1)c1ccccc1Nc1cccc(C(F)(F)F)c1`, 70.5%.
For `COc1ccc(Nn2c(SCC(=O)Nc3nc(-c4ccc(Cl)cc4)cs3)nc(C)c2C)cc1`, the growth was 38.9%.
In the case of `COc1c(Cl)cc(Cl)c2ccc(C=C3C(=O)N(C)C(=O)N(C)C3=O)nc12`, the growth is 101%.
On the same count and under the same terms, to `Cc1cccc(C)c1-c1cc(Cc2ccc(Cl)cc2)c(=O)[nH]n1` belongs 93.4%; to `CCN1C(=O)N(CC)C2C1NN=c1s/c(=C3\C(=O)Nc4ccccc43)c(=O)n12` (stereo unspecified), 42.2%.
`CC(=O)Nc1ccc(C(=O)Nc2cc(-c3ccccc3)ccc2N)cc1`: the growth is 71.3%.
`CN1CCN(c2cc(F)c(NC3=C(Cl)C(=O)c4ncccc4C3=O)c(F)c2)CC1`: the growth was -70.3% (active).
Same read-out and setting: to `Clc1nc(Cl)c2ncn(CC3(Cn4cnc5c(Cl)nc(Cl)nc54)COC3)c2n1` belongs -89.2% (active); to `CC(C)(C)CC(C)(C)Nc1c(-c2ccc(C(F)(F)F)cc2)nc2cnccn12`, 97.6%; to `CCC(C)N(CCNc1cc(OC)cc2cccnc12)CCC(C)C` (stereo unspecified), 86%.
As to `Cn1c(COC(=O)NCCc2ccccn2)nc2c(N3CCOCC3)nc(Cl)nc21`, the growth is -83.7% (active).
Still for that read-out and setting: to `BrC(Br)(Br)c1cnc2ccccc2n1` belongs 30.6%; to `Clc1ccc(N2N=C(c3cccc(Nc4ccncc4)c3)CC2c2ccc3c(c2)OCO3)cc1` (stereo unspecified), -74.4% (active).
For `COc1cc(CNC(=O)CCCCC[P+](c2ccccc2)(c2ccccc2)c2ccccc2)c(OC)c2c1OCO2`, the growth was 61%.
For `CC[C@@]12C=CCN3CC[C@]4(c5cc(NC(=O)COc6cc(OCC(=O)Nc7cc8c(cc7OC)N(C)[C@H]7[C@@](O)(C(=O)OC)[C@H](OC(C)=O)[C@]9(CC)C=CCN%10CC[C@]87[C@@H]%109)cc7oc(-c8ccccc8)cc(=O)c67)c(OC)cc5N(C)[C@@H]4[C@](O)(C(=O)OC)[C@H]1OC(C)=O)[C@H]32`, the growth is 7.97% (active).
Take `O=C1Nc2c(ccc(Cl)c2Cl)/C1=C/c1ccc(O)cc1`: the growth is 63.7%.
Take `COc1ccc(/C=C(/c2ccccc2)[N+](=O)[O-])cc1`: the growth was -89.6% (active).
On the same count and under the same terms, to `COc1ccccc1/C=C1\Oc2cc(OCCCN3CCCC3)ccc2C1=O` belongs 75.8%; to `COc1ccc(/C=C\c2nc3ccccc3s2)cc1OP(=O)(O)O`, 41.5%; to `COc1ccc(-c2c[nH]c(C(=O)O)c2-c2cc(OC)c3c(c2OC)OCO3)cc1`, 95.4%.
Same read-out and setting: to `COc1ccc(C(=O)c2cc3c(N)c(C(=O)Nc4cccc(Cl)c4C)sc3nc2C)cc1` belongs 21.9%; to `O=C(/C=C\c1ccc(OCCCCCC[P+](c2ccccc2)(c2ccccc2)c2ccccc2)cc1)c1ccc2c(c1)OCCO2`, -68.2% (active).
The same measure, in the same setting: to `Cc1cccc(Oc2ccc(Nc3ncnc4ccc(NC(=O)CNCCO)cc34)cc2Cl)c1` belongs 14.6%; to `O=C(CSc1nc2sc3c(c2c(=O)n1Cc1ccccc1)CCCC3)N1CCN(c2ccccc2)CC1`, 97%.
Regarding `Cc1cccc(Oc2ccc(Nc3ncnc4ccc(NC(=O)CN(C)C)cc34)cc2Cl)c1`, the growth was -78.1% (active).
On the same count and under the same terms, to `O=C1/C(=C/c2ccc(O)cc2)COc2ccc(-c3ccccc3)cc21` belongs 53.9%; to `COc1ccc(C(=O)c2cc3c(N)c(C(=O)Nc4cccc(OC)c4)sc3nc2C)cc1`, 36.6%.
On to `NS(=O)(=O)c1cccc(NC(=O)C(=O)C2C(=O)Nc3ccccc32)c1` (stereo unspecified), for which the growth was 95.6%.

Values taken from PubChem BioAssay (NCI).
